Inconclusive results are not listed. Active and inactive are the calls of the source. Rule for the calls: active = hit-call score of the fitted dose curve at least 0.9, where 1 is the maximum; inconclusive = response in the unintended direction; inactive = score below 0.9.

The test system of the experiment is Sodium/Iodide Symporter (NIS), SLC5A5 (gene 6528). As to the kind of experiment: CPHEA_Stoker_NIS_Inhibition_RAIU: CPHEA's Radioactive Iodide Uptake (RAIU) Assay for Sodium/Iodide Symporter (NIS) Inhibition, Stoker and Laws Labs (AID 2283841). The method, then:
CPHEA_Stoker_NIS is a cell-based, single-readout assay that uses hNIS-HEK293T-EPA, a novel human kidney cell line expressing human NIS, with measurements taken at 2 hours after chemical dosing in a 96-well plate. This radioactive iodide uptake (RAIU) assay is used to identify inhibitors of NIS-mediated iodide uptake. A parallel cytoxicity assay (Cell Titer Glo, Promega) was also run in the same cell line.CPHEA_Stoker_NIS_Inhibition_RAIU is one of 2 assay components measured from the CPHEA_Stoker_NIS assay. It is designed to make measurements of radioactive substrate uptake to understand transporter function, as detected with 125-i signals by MicroBeta radioactivity plate reader technology.Data from the assay component CPHEA_Stoker_NIS_Inhibition_RAIU was analyzed at the endpoint, CPHEA_Stoker_NIS_Inhibition_RAIU, in the positive analysis fitting direction relative to DMSO as the negative control and baseline of activity. Measures of radioactive substrate uptake for loss-of-signal activity can be used to understand the effects on transporter function at the pathway level as they relate to the sodium-iodide symporter, gene SLC5A5. To generalize the intended target to other relatable targets, this assay endpoint is annotated to the transporter intended target family, where the subfamily is sodium-iodide symporter (NIS).
hNIS-HEK293T-EPA cells were seeded with a MultiFlo FX dispenser (BioTek, Winooski, VT) into ScintiPlate-96 microplates (Perkin Elmer, Waltham, MA) at a density of 4.0x10^4 cells per well in 200uL growth media and incubated for 40 hours before experimentation. On day of the assay, carrier-free 125I (Perkin-Elmer, Waltham, MA; specific activity: 17.4Ci/mg) was diluted with Hanks' balanced salt solution (Sigma, St. Louis, MO) supplemented with 10mM HEPES (uptake buffer; pH 7.4) at 5uCi/mL (288pg 125I/mL uptake buffer; 2.30nM). The assay was initiated by washing cells twice with 200uL uptake buffer using a 96-well Tecan HydroSpeed plate washer (Tecan, Mannedorf, Switzerland). Uptake buffer (59.7uL) was then added back to each well. Chemical samples (350nL at 200X) were administered using the HDR tool as previously described to achieve a 1X chemical/0.5% final DMSO concentration with subsequent addition of 10uL of 125I dilution (final [125I]: 329pM; 2.88pg/well) for a final reaction volume of 70uL/well. Cells were incubated at room temperature for 2 hours and then washed twice with 200uL ice cold uptake buffer. All uptake buffer was aspirated from wells, plates were sealed, and read on a MicroBeta2 plate reader (Perkin Elmer, Waltham, MA) using a detection protocol to measure CPM corresponding to intracellular 125I concentration. Each chemical concentration (0.001, 0.01, 0.1, 1.0, 10, and 100uM) was assayed in triplicate with three independent biological replicate plates (3 sequential cell passages). Additionally, a concentration response of NaClO4 (0.001, 0.01, 0.1, 1.0, 10, and 100uM) served as a positive control inhibition curve on each RAIU assay plate. DMSO control wells were assayed on each plate as a measure of maximum iodide uptake for normalization and determination of intra- and inter-assay variation. (Toxicol In Vitro, 2017, 40:66-78).
`OCCCCC(F)(F)C(F)(F)C(F)(F)C(F)(F)F`: the result was inactive.
The AC50 is the concentration giving half of the maximal activity seen. `CCN=C1C=CC(=C(c2ccc(N(CC)CC)cc2)c2ccc(N(CC)CC)cc2)c2ccccc21`: the AC50 was 0.553 µM (active).
The same measure, in the same setting: the figure for `COCCOCCC[Si](C)(O[Si](C)(C)C)O[Si](C)(C)C` is 19.4 µM (active); for `CCCCCCCCCCCCC[N+](C)(C)Cc1ccccc1` it is 11.2 µM (active).
As for `OCC(F)(F)C(F)(F)C(F)(F)C(F)(F)C(F)(F)C(F)(F)C(F)(F)C(F)(F)CO`, the AC50 was 18.3 µM (active).
As for `O=C(c1ccccc1)c1ccc(O)cc1O`, the result was inactive.
The same measure, in the same setting: the entry for `OCC(O)CC(F)(F)C(F)(F)C(F)(F)C(F)(F)C(F)(F)C(F)(F)C(F)(F)C(F)(F)F` (configuration not stated) is “inactive”; for `O=S(=O)(OCC(F)(F)F)C(F)(F)C(F)(F)C(F)(F)C(F)(F)F` it is “inactive”.
Regarding `FC(F)(F)C(F)(F)C(F)(F)C(F)(F)C(F)(F)C(F)(F)C(F)(F)CCI`, the AC50 was 3.31 µM (active).
On to `CCC(Cc1c(I)cc(I)c(N)c1I)C(=O)O` (configuration not stated), for which the result was inactive.
On to `O=C(O)CCC(F)(F)C(F)(F)C(F)(F)C(F)(F)C(F)(F)C(F)(F)C(F)(F)F`, for which the outcome was inactive.
With `CC(C)Nc1ccc(NC(C)C)c2c1C(=O)c1ccccc1C2=O`, the result was inactive.
For the compound `CCc1cc(Cc2cc(CC)c(N)c(CC)c2)cc(CC)c1N`, the AC50 was 20 µM (active).
Still for that read-out and setting: the figure for `O=C1C=CC(=O)N1c1ccccc1` is 9.92 µM (active).
As to `OCC(F)(F)C(F)(F)C(F)(F)C(F)(F)C(F)(F)C(F)(F)CO`, the result was inactive.
As to `CCN(CCO)S(=O)(=O)C(F)(F)C(F)(F)C(F)(F)C(F)(F)C(F)(F)C(F)(F)C(F)(F)C(F)(F)F`, the result was inactive.
On the same count and under the same terms, as for `OCCCC(F)(F)C(F)(F)C(F)(F)C(F)(F)C(F)(F)C(F)(F)C(F)(F)C(F)(F)F`, the entry is “inactive”; as for `C=CC(=O)OCC(F)(F)C(F)(F)C(F)(F)COC(=O)C=C`, “inactive”.
Take `CCN=c1cc2oc3cc(NCC)c(C)cc3c(-c3ccccc3C(=O)OCC)c-2cc1C`: the AC50 was 3.23 µM (active).
`C=CC(=O)OCCC(F)(F)C(F)(F)C(F)(F)C(F)(F)F`: the outcome was inactive.
Consider `NS(=O)(=O)C(F)(F)C(F)(F)C(F)(F)C(F)(F)C(F)(F)C(F)(F)F`, for which the outcome was inactive.
On to `CCCCCCCCn1sc(Cl)c(Cl)c1=O`, for which the AC50 was 9.92 µM (active).
On to `O=C(F)C1(F)C(F)(F)C(F)(F)C(F)(F)C(F)(F)C1(F)F`, for which the result was inactive.
For the compound `CCCCCCCCCCCCCC[P+](CCCC)(CCCC)CCCC`, the half-maximal activity concentration (AC50) was 9.92 µM (active).
As to `C[C@]12CC[C@H]3C(=CCc4cc(O)ccc43)[C@@H]1CCC2=O`, the result was inactive.
For `CCCCCCCCCc1ccc(OCCO)cc1`, the AC50 is 7.03 µM (active).
For the compound `O=S(=O)(Cl)C(F)(F)C(F)(F)C(F)(F)C(F)(F)C(F)(F)C(F)(F)C(F)(F)C(F)(F)F`, the AC50 was 16.9 µM (active).

The record behind these values is PubChem BioAssay (EPA / NIEHS).
